Measurements taken from PubChem BioAssay (NCATS).
Several values for one entry are separate records, joined by “and”; a condition that tells them apart may be missing. Identical values can stand only once. Results filed as inconclusive are left out. More than one record can exist for a structure, and the calls need not agree. Activity calls are given as the source filed them. Calls follow the shape of the dose curve; as a rule, active = well fitted curve in the direction sought with a large enough effect; inconclusive = small, poorly fitted or top-dose-only effect, or another doubt; inactive = no such curve, though single readings can be large; an effect the other way counts as inactive or inconclusive.

What was measured:
[1] = biological target: Metallo-beta-lactamase type 2 (Klebsiella pneumoniae) (UniProt C7C422); assay: qHTS to identify inhibitors of the New Delhi Metallo-beta-lactamase (NDM): assay validation screen against the NCATS LOPAC Collection (AID 1794843);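 also: nitrocefin turnover by NDM-1 measured as 485 nm absorbance at plateau; series mostly up to about 38 µM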
Summary of the method: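 NDM-1 at 2 nM final in 50 mM HEPES pH 7.0 with 1 uM ZnSO4 and 0.01% Tween20 was preincubated with library compounds in DMSO. Nitrocefin (50 uM stock) was then added, and absorbance at 485 nm was read at the kinetic plateau.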

[2] = biological target: Glutathione peroxidase 1 (Homo sapiens) (UniProt P07203); assay: Primary qHTS Assay for Inhibitors of Recombinant Selenoprotein Glutathione Peroxidase 1 (GPX1) (AID 1845191); also: nearly all actives have a fitted effect of over 65% in size
Summary of the method: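 Recombinant GPX1 (10 nM final) was preincubated with compound for 30 min at room temperature, then reacted with 1 mM GSH, 0.5 mM CHP, 0.5 mM NADPH and 100 nM glutathione reductase; NADPH fluorescence (340/450 nm) was read at 0 and 15 min.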

[3] = biological target: Phospholipid hydroperoxide glutathione peroxidase GPX4 (Homo sapiens) (UniProt P36969); assay: Primary qHTS Assay for Inhibitors of Recombinant Selenoprotein Glutathione Peroxidase 4 (GPX4) (AID 1845192); also: nearly all actives have a fitted effect of over 65% in size; also: potency is read from the fitted curve at half-maximal effect
Summary of the method: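 GR-coupled readout: 100 nM GR, 1 mM GSH, 0.5 mM NADPH; NADPH fluorescence (ex 340/em 450 nm) read at t=0 and after 15 min RT. GPX4 200 nM, preincubated 30 min with compound; substrate 0.5 mM CHP.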

[4] = Quantitative High-Throughput drug screen in 47 multiple myeloma cell lines against the NCATS MIPE library collection: Delta47_JCRB cell viability assay (AID 1918925; also: nearly all actives have a fitted effect of over 45% in size; also: potency is read from the fitted curve at half-maximal effect)
Summary of the method: (§1)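 Steps: seed 500 cells per well; pin-transfer MIPE 4.0 library; incubate 48 h at 37C, 5% CO2, humidified; add CellTiter-Glo, 5 min room temperature; read luminescence.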

[5] = Quantitative High-Throughput drug screen in 47 multiple myeloma cell lines against the NCATS MIPE library collection: EJM_DSMZ cell viability assay (AID 1918926; also: nearly all actives have a fitted effect of over 30% in size; also: potency is read from the fitted curve at half-maximal effect)
Summary of the method: as §1

[6] = Quantitative High-Throughput drug screen in 47 multiple myeloma cell lines against the NCATS MIPE library collection: AMO1_DSMZ cell viability assay (AID 1918927; also: nearly all actives have a fitted effect of over 30% in size; also: potency is read from the fitted curve at half-maximal effect)
Summary of the method: as §1

[7] = Quantitative High-Throughput drug screen in 47 multiple myeloma cell lines against the NCATS MIPE library collection: ARD_JJKsccE7 cell viability assay (AID 1918929; also: potency is read from the fitted curve at half-maximal effect)
Summary of the method: as §1

[8] = Quantitative High-Throughput drug screen in 47 multiple myeloma cell lines against the NCATS MIPE library collection: KMM1_JCRB cell viability assay (AID 1918960); also: nearly all actives have a fitted effect of over 30% in size; also: potency is read from the fitted curve at half-maximal effect
Summary of the method: (§2)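 Myeloma cells, 500 per well, were exposed to MIPE 4.0 drugs by pin transfer for 48 h at 37 °C, 5% CO2. Viability was read as ATP luminescence with CellTiter-Glo, normalised to DMSO-only (100%) and medium-only (0%) wells.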

[9] = Quantitative High-Throughput drug screen in 47 multiple myeloma cell lines against the NCATS MIPE library collection: KHM11_PLB cell viability assay (AID 1918962); also: nearly all actives have a fitted effect of over 35% in size; also: potency is read from the fitted curve at half-maximal effect
Summary of the method: (§3)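 Viability readout: CellTiter-Glo luminescence following 5 min room-temperature incubation with reagent. Prior exposure: 48 h, 37C, humidified 5% CO2, 500 cells per well.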

[10] = Quantitative High-Throughput drug screen in 47 multiple myeloma cell lines against the NCATS MIPE library collection: JIM3_ECACC cell viability assay (AID 1918963; also: nearly all actives have a fitted effect of over 35% in size; also: potency is read from the fitted curve at half-maximal effect)
Summary of the method: as §3

[11] = Quantitative High-Throughput drug screen in 47 multiple myeloma cell lines against the NCATS MIPE library collection: JJN3_DSMZ cell viability assay (AID 1918966; also: potency is read from the fitted curve at half-maximal effect; nearly all actives have a fitted effect of over 50% in size)
Summary of the method: as §1

[12] = Quantitative High-Throughput drug screen in 47 multiple myeloma cell lines against the NCATS MIPE library collection: FR4_PLB cell viability assay (AID 1918924; also: nearly all actives have a fitted effect of over 35% in size; also: potency is read from the fitted curve at half-maximal effect)
Summary of the method: as §3

[13] = Quantitative High-Throughput drug screen in 47 multiple myeloma cell lines against the NCATS MIPE library collection: ARP1_JJKsccF8 cell viability assay (AID 1918928; also: nearly all actives have a fitted effect of over 40% in size; also: potency is read from the fitted curve at half-maximal effect)
Summary of the method: as §2

[14] = Quantitative High-Throughput drug screen in 47 multiple myeloma cell lines against the NCATS MIPE library collection: INA6_PLB cell viability assay (AID 1918965; also: nearly all actives have a fitted effect of over 55% in size; also: potency is read from the fitted curve at half-maximal effect)
Summary of the method: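 Approved and investigational drugs from MIPE 4.0 were added by pin tool to 500 cells per well. After 48 hours at 37C, ATP-based CellTiter-Glo luminescence indicated remaining viability.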

[15] = biological target: Luciferin 4-monooxygenase (Photinus pyralis) (UniProt P08659); assay: Primary firefly luciferase (FLuc) qHTS assay for identification of artifact compounds. (AID 1845220); also: series mostly up to about 54 µM; nearly all actives have a fitted effect of over 60% in size
Summary of the method: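 Reaction readout was CCD-imaged luminescence, taken 5 min after adding 10 nM purified firefly enzyme to compound-treated wells holding 10 uM luciferin and ATP in pH 7.6 buffer.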

[16] = tested on: Nanoluciferase (engineered Oplophorus gracilirostris luciferase); assay: Primary Nanoluciferase (NLuc) qHTS assay for identification of artifact compounds. (AID 1845222);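 also: NLuc secreted into diluted conditioned medium of S16 cells; series mostly up to about 54 µM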
Summary of the method: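 Concentration-response data were obtained by luminescence after 5 min with Nano-Glo substrate at 1:100. The enzyme was diluted S16 NLuc-expressing cell medium, preincubated with compound for 15 min at RT. Curves were fitted with a 4-parameter Hill model.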

[17] = Primary redox qHTS assay for identification of artifact compounds. (AID 1845223)
Summary of the method: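 Amplex Red (25 uM) and HRP (250 mU/mL) in HBSS, with compounds for 15 min, then 250 uM DTT for 30 min, room temperature, dark. Fluorescence 525/598 nm read; normalized to DMSO and 10 uM DA3003; Hill fit.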

[18] = Quantitative High-Throughput drug screen in 47 multiple myeloma cell lines against the NCATS MIPE library collection: JIM1_ECACC cell viability assay (AID 1918964; also: potency is read from the fitted curve at half-maximal effect)
Summary of the method: as §1

[19] = Quantitative High-Throughput drug screen in 47 multiple myeloma cell lines against the NCATS MIPE library collection: Karpas620_DSMZ cell viability assay (AID 1918959); also: nearly all actives have a fitted effect of over 30% in size; also: potency is read from the fitted curve at half-maximal effect
Summary of the method: as §3

[20] = HepG2 viability counterscreen (readout 1: protease activity) against the NCATS DSHEA and TCM libraries (AID 1794841);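 also: cells exposed to compounds for about 24 h before the protease read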
Summary of the method: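 Readout 1: cellular protease activity, GF-AFC substrate (25 uM final, 30 min, fluorescence 380/510 nm). Readout 2: ATP content by CellTiter-Glo luminescence after 30 min at RT. Both follow ~24 h exposure of HepG2 cells (1,000/well) to substances.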

Measured: Potency

Metallo-beta-lactamase type 2 (Klebsiella pneumoniae), sequence (C7C422 whole entry, looked up): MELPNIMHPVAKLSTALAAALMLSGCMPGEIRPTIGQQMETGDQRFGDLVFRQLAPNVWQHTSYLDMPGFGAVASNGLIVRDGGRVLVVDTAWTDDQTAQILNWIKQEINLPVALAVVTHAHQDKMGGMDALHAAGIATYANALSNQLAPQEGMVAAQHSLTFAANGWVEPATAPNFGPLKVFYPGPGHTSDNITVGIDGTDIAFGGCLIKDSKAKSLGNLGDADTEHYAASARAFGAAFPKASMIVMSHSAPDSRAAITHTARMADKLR
Phospholipid hydroperoxide glutathione peroxidase GPX4 (Homo sapiens), sequence (P36969 whole entry, looked up): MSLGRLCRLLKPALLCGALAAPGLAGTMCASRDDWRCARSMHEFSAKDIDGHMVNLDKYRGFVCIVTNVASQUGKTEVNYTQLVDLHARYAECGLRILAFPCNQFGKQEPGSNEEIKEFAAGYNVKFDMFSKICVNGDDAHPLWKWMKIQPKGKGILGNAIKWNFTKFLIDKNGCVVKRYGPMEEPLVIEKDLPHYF
Glutathione peroxidase 1 (Homo sapiens), sequence (P07203 whole entry, looked up): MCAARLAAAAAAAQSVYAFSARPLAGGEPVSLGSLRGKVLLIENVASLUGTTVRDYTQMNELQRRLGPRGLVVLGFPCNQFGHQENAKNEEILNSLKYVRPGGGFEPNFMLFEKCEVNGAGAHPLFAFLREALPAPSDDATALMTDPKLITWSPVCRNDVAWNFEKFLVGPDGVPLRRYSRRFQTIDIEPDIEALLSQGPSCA

O=c1c(O)c(-c2cc(O)c(O)c(O)c2)oc2cc(O)cc(O)c12
inactive: [1] | [2] | [3] | [4] | [5] | [6] | [7] | [8] | [9] | [10]
active: [11] 20.9 µM

O=c1c(O)c(-c2ccc(O)cc2O)oc2cc(O)cc(O)c12
inactive: [1] | [12] | [5] | [13] | [7] | [8] | [9] | [10]
inactive and 10.1 µM (active): [3]

Cc1cc(Cl)ccc1OCCCC(=O)NO
active: [4] 2.96 µM | [5] 0.296 µM | [7] 20.9 µM | [9] 11.8 µM | [10] 9.35 µM | [14] 7.43 µM | [11] 0.372 µM
inactive: [1] | [3]

c1cnc2cc3c(cc2n1)C1CNCC3C1
not listed: [2] | [4] | [11] | [19] | [20]
inactive: all other assays above

CCOC(=O)C1=C(O)C(=O)N(Cc2ccccc2)C1
inactive: [1] | [3] | [12] | [5] | [6] | [7] | [8] | [10] | [14]
active: [11] 9.35 µM

O=C(O)c1cccnc1Nc1cccc(C(F)(F)F)c1
not listed: [2] | [9] | [11] | [15] | [16] | [17] | [18] | [20]
inactive: all other assays above

NC(=NCc1ccccc1)NC(=O)c1nc(Cl)c(N)nc1N
active: [4] 6.62 µM | [9] 10.5 µM | [14] 9.35 µM
inactive: [1] | [2] | [12] | [5] | [13]

CN(C)CCCC1(c2ccc(F)cc2)OCc2cc(C#N)ccc21 (stereo not given)
not listed: [4] | [5] | [11] | [14] | [18] | [20]
inactive: all other assays above

Cc1cc(O)c2c(c1)C(=O)c1cc(O)cc(O)c1C2=O
active: [12] 0.418 µM
not listed: [5] | [9] | [11] | [13] | [15] | [16] | [17]
inactive: all other assays above

COc1cc2c(cc1OC)C1CC(=O)C(CC(C)C)CN1CC2 (stereo not given)
not listed: [6] | [11] | [13] | [14] | [15] | [16] | [17] | [20]
inactive: all other assays above

COc1ccccc1N1CCN(CCN(C(=O)C2CCCCC2)c2ccccn2)CC1
active: [4] 10.5 µM | [6] 2.96 µM | [7] 1.18 µM | [14] 3.72 µM
inactive: [1] | [2] | [3] | [15] | [16] | [12] | [5] | [13] | [10]

O=Nc1c(-c2c(O)[nH]c3cc(Br)ccc23)[nH]c2ccccc12
active: [4] 5.9 µM | [5] 14.8 µM | [6] 1.05 µM | [13] 14.8 µM | [19] 8.33 µM | [8] 5.26 µM | [9] 4.69 µM | [10] 5.26 µM | [18] 1.32 µM | [14] 0.526 µM | [11] 18.7 µM
inactive: [1] | [2] | [3] | [12]

CCN(CC)CCOc1ccc(Nc2ncc3cc(-c4c(Cl)cccc4Cl)c(=O)n(C)c3n2)cc1
active: [12] 0.935 µM | [4] 1.32 µM | [5] 2.09 µM | [6] 0.166 µM | [13] 2.64 µM | [7] 0.166 µM | [19] 2.09 µM | [8] 0.0332 µM | [9] 1.32 µM | [10] 0.118 µM | [18] 0.0833 µM
inactive: [1] | [3]

CC(=O)N1CCN(c2ccc(OC[C@H]3CO[C@](Cn4ccnc4)(c4ccc(Cl)cc4Cl)O3)cc2)CC1
inactive: [1] | [2] | [3] | [18]
active: [4] 18.7 µM | [5] 8.33 µM | [6] 7.43 µM | [19] 5.26 µM | [8] 5.26 µM | [10] 11.8 µM

Cc1cccc(C#Cc2ccccc2)n1
active: [13] 20.9 µM | [14] 13.2 µM
inactive: [1] | [2] | [3] | [12] | [4] | [5] | [6] | [8] | [10]

O=C(c1ccccc1)c1ccc2n1CCC2C(=O)O (stereo not given)
active: [4] 9.35 µM | [5] 2.35 µM | [9] 8.33 µM | [10] 16.6 µM | [14] 10.5 µM
inactive: [1] | [2] | [3] | [12] | [7] | [8]

CC(C)c1ccc2c(c1)c(SC(C)(C)C)c(CC(C)(C)C(=O)O)n2Cc1ccc(Cl)cc1
active: [4] 26.4 µM | [11] 18.7 µM
inactive: [1] | [2] | [3] | [6] | [8] | [9] | [18]
